For 5 compounds, potency estimated from few doses results are on record in article PMC11062922 (Nature Chemical Biology, 2023).

Holding throughout (set-up): species or system human, MV4-11 + K-562 + COLO205 + SK-N-BE2 + OVCAR-8
One test relates to CDK6. The settings on record: read-out: apparent Kd, n = 1.
The subject of another test is CDK7. To be noted: read-out: apparent Kd; compound concentrations: 100 nM and 1000 nM (sheet 'Samples'), CATDS: 8.4335056049156601E-2; n = 1.
The next test has as its system EPHA5. To be noted: read-out: apparent Kd; compound concentrations: 100 nM and 1000 nM (sheet 'Samples'), CATDS: 7.2696381065974702E-2; n = 1.
In the next test the test system is EPHB4. The settings on record: read-out: apparent Kd; compound concentrations: 100 nM and 1000 nM (sheet 'Samples'), CATDS: 7.5541211933236804E-2; n = 1.
For the next test, the system named is ERCC2. The settings on record: read-out: apparent Kd, compound concentrations: 100 nM and 1000 nM (sheet 'Samples'), n = 1.
Another test relates to FER. To be noted: read-out: apparent Kd; compound concentrations: 100 nM and 1000 nM (sheet 'Samples'), CATDS: 7.77606230380051E-2; n = 1.
Another test has as its system GAK. To be noted: read-out: apparent Kd; compound concentrations: 100 nM and 1000 nM (sheet 'Samples'), CATDS: 7.8204164782115004E-2; n = 1.
The next test deals with GSK3A. The settings on record: read-out: apparent Kd, n = 1.
For a further test, the system named is PIK3C3. To be noted: read-out: apparent Kd; compound concentrations: 100 nM and 1000 nM (sheet 'Samples'), CATDS: 0.106578843558364; n = 1.
For the next test, the system named is PIK3CB. To be noted: read-out: apparent Kd; compound concentrations: 100 nM and 1000 nM (sheet 'Samples'), CATDS: 0.68027770173125801; n = 1.
In the next test the test system is TNK1. The settings on record: read-out: apparent Kd; compound concentrations: 100 nM and 1000 nM (sheet 'Samples'), CATDS: 9.2477692433592898E-2; n = 1.
For the next test, the system named is TNK2. The settings on record: read-out: apparent Kd; compound concentrations: 100 nM and 1000 nM (sheet 'Samples'), CATDS: 8.9325991753534395E-2; n = 1.
A further test deals with T1, DJA1.
T1 construct: gene DNAJA1
To be noted: read-out: apparent Kd; compound concentrations:100 nM and 1000 nM (sheet 'Samples'); n = 1.

The next test has as its system GARS. The settings on record: read-out: apparent Kd; compound concentrations:100 nM and 1000 nM (sheet 'Samples'); n = 1.
The test system of the next test is GSK3B. To be noted: read-out: apparent Kd; compound concentrations:100 nM and 1000 nM (sheet 'Samples'); n = 1.
In the next test the test system is MAP2K1. To be noted: read-out: apparent Kd; compound concentrations:100 nM and 1000 nM (sheet 'Samples'); n = 1.
The test system of the next test is NNT. The settings on record: read-out: apparent Kd; compound concentrations:100 nM and 1000 nM (sheet 'Samples'); n = 1.
The test system of another test is NQO1. The settings on record: read-out: apparent Kd, n = 1.
The next test has as its system PIK3CA. To be noted: read-out: apparent Kd; compound concentrations:100 nM and 1000 nM (sheet 'Samples'); n = 1.
For another test, the system named is PIK3CD. To be noted: read-out: apparent Kd, n = 1.
For another test, the system named is PRKCZ. The settings on record: read-out: apparent Kd; compound concentrations:100 nM and 1000 nM (sheet 'Samples'); n = 1.
In a further test the test system is PRKD2. The settings on record: read-out: apparent Kd; compound concentrations:100 nM and 1000 nM (sheet 'Samples'); n = 1.
In the next test the test system is PSMC3. To be noted: read-out: apparent Kd; compound concentrations:100 nM and 1000 nM (sheet 'Samples'); n = 1.
In another test the test system is SMC4. To be noted: read-out: apparent Kd; compound concentrations:100 nM and 1000 nM (sheet 'Samples'); n = 1.
In a further test the test system is CIT. The settings on record: read-out: apparent Kd; compound concentrations: 100 nM and 1000 nM (sheet 'Samples'), CATDS: 0.166280456271373; n = 1.
The subject of the next test is CSNK1D. The settings on record: read-out: apparent Kd; compound concentrations: 100 nM and 1000 nM (sheet 'Samples'), CATDS: 0.24593653580007899; n = 1.
The subject of a further test is CSNK1E. The settings on record: read-out: apparent Kd; compound concentrations: 100 nM and 1000 nM (sheet 'Samples'), CATDS: 0.167544749669055; n = 1.
The next test concerns MAPK14. To be noted: read-out: apparent Kd, compound concentrations: 100 nM and 1000 nM (sheet 'Samples'), n = 1.
The next test concerns MAPKAPK2. To be noted: read-out: apparent Kd; compound concentrations: 100 nM and 1000 nM (sheet 'Samples'), CATDS: 0.22915733614063999; n = 1.
The test system of another test is ILK. The settings on record: read-out: apparent Kd; compound concentrations: 100 nM and 1000 nM (sheet 'Samples'), CATDS: 9.2277554070836695E-2; n = 1.
The next test concerns IRAK1. To be noted: read-out: apparent Kd; compound concentrations: 100 nM and 1000 nM (sheet 'Samples'), CATDS: 0.100374426884943; n = 1.
A further test concerns MAPK11. The settings on record: read-out: apparent Kd; compound concentrations: 100 nM and 1000 nM (sheet 'Samples'), CATDS: 0.114875582953057; n = 1.
In another test the test system is PRKCQ. To be noted: read-out: apparent Kd; compound concentrations: 100 nM and 1000 nM (sheet 'Samples'), CATDS: 8.2854130075837501E-2; n = 1.
A further test concerns RIOK2. To be noted: read-out: apparent Kd; compound concentrations: 100 nM and 1000 nM (sheet 'Samples'), CATDS: 7.9590231457497898E-2; n = 1.
Where [1] appears, read: compound concentrations:100 nM and 1000 nM (sheet 'Samples').

Where two headings read alike, the source gives them in different places.

Regarding `COc1cc(C)c(N(C)C(=O)CN(C)C)cc1Nc1nc(Nc2cccc(F)c2C(N)=O)c2cc[nH]c2n1` [GSK2219385_KCGS], the potency estimated from few doses with CDK6 (setting [1]) was 1850 nM.
With `O=c1cc(N2CCOCC2)nc2n(Cc3cccc(Cl)c3Cl)ccn12` [GSK2286295A], the potency estimated from few doses in the test on CDK7 was 923 nM; in the test on EPHA5, 1360 nM; in the test with EPHB4, 1220 nM; in the test on ERCC2 (CATDS: 9.6102785253179598E-2), 687 nM; in the test on FER it was 1130 nM; in the test on GAK, 1110 nM. Also, the potency estimated from few doses is 1220 nM with GSK3A (compound concentrations: 100 nM and 1000 nM (sheet 'Samples'), CATDS: 7.5555777377750599E-2); 554 nM with PIK3C3; 21.8 nM in the test on PIK3CB; 747 nM in the test with TNK1; 807 nM in the test with TNK2.
`COc1cccc(C2=C(Nc3cccc(C(=O)O)c3)C(=O)NC2=O)c1` [SB-390770]: the potency estimated from few doses is 2180 nM in the test on CDK6 (setting [1]); 842 nM with DJA1; 1360 nM with GARS; 830 nM with GSK3A (setting [1]); 859 nM with GSK3B; 2350 nM in the test on MAP2K1. For the same compound, the potency estimated from few doses is 1120 nM with NNT; 2210 nM in the test with NQO1 (setting [1]); 226 nM in the test with PIK3CA; 130 nM in the test on PIK3CD (setting [1]); 1580 nM with PRKCZ; 1720 nM in the test on PRKD2. The values for the potency estimated from few doses in the test on PSMC3 and with SMC4 were 907 nM and 986 nM, respectively.
In the case of `Fc1ccc(-c2nn3cccc(F)c3c2-c2ccncc2)cc1` [GW475620X], the potency estimated from few doses in the test on CIT is 1690 nM; in the test on CSNK1D, 751 nM; with CSNK1E, 1660 nM; in the test on MAPK14 (CATDS: 0.21797862519498301), 934 nM; in the test on MAPKAPK2, 851 nM.
`Cl.Nc1c(C(=O)c2cccc(-c3cccnc3)c2)cnn1-c1ccc(F)cc1` [RO1162529-002]: the potency estimated from few doses is 1190 nM with CDK6 (compound concentrations: 100 nM and 1000 nM (sheet 'Samples'), CATDS: 9.94086879029107E-2); 2030 nM in the test on ERCC2 (CATDS: 8.00195217918135E-2); 1410 nM with ILK; 1160 nM in the test with IRAK1; 877 nM in the test with MAPK11; 1470 nM with MAPK14 (CATDS: 9.0546615649564399E-2). Moreover, the potency estimated from few doses is 1100 nM in the test with NQO1 (compound concentrations: 100 nM and 1000 nM (sheet 'Samples'), CATDS: 0.102757075513336); 126 nM with PIK3CD (compound concentrations: 100 nM and 1000 nM (sheet 'Samples'), CATDS: 0.395344018245397); 1850 nM with PRKCQ; 2060 nM in the test with RIOK2.
